Pf apPOL inh – Pf-apPOL DNA polymerase inhibition. Recombinant Pf-apPOL, molecular beacon fluorescence, 1.5 h. AID 1794808. 210,000 tested, 0.25% active. inhibition, % at 10 µM
mHTT CaM bind – inhibitors of human mutant huntingtin-calmodulin interaction. P42858. AlphaScreen His-mHTT/GST-CaM binding, luminescence. inhibition, % at 15 µM. 190,000 tested, 3.6% active;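 also: 0% = both proteins with DMSO and 100% = one protein alone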
Target sequence (P42858 whole entry, looked up, stated change not applied): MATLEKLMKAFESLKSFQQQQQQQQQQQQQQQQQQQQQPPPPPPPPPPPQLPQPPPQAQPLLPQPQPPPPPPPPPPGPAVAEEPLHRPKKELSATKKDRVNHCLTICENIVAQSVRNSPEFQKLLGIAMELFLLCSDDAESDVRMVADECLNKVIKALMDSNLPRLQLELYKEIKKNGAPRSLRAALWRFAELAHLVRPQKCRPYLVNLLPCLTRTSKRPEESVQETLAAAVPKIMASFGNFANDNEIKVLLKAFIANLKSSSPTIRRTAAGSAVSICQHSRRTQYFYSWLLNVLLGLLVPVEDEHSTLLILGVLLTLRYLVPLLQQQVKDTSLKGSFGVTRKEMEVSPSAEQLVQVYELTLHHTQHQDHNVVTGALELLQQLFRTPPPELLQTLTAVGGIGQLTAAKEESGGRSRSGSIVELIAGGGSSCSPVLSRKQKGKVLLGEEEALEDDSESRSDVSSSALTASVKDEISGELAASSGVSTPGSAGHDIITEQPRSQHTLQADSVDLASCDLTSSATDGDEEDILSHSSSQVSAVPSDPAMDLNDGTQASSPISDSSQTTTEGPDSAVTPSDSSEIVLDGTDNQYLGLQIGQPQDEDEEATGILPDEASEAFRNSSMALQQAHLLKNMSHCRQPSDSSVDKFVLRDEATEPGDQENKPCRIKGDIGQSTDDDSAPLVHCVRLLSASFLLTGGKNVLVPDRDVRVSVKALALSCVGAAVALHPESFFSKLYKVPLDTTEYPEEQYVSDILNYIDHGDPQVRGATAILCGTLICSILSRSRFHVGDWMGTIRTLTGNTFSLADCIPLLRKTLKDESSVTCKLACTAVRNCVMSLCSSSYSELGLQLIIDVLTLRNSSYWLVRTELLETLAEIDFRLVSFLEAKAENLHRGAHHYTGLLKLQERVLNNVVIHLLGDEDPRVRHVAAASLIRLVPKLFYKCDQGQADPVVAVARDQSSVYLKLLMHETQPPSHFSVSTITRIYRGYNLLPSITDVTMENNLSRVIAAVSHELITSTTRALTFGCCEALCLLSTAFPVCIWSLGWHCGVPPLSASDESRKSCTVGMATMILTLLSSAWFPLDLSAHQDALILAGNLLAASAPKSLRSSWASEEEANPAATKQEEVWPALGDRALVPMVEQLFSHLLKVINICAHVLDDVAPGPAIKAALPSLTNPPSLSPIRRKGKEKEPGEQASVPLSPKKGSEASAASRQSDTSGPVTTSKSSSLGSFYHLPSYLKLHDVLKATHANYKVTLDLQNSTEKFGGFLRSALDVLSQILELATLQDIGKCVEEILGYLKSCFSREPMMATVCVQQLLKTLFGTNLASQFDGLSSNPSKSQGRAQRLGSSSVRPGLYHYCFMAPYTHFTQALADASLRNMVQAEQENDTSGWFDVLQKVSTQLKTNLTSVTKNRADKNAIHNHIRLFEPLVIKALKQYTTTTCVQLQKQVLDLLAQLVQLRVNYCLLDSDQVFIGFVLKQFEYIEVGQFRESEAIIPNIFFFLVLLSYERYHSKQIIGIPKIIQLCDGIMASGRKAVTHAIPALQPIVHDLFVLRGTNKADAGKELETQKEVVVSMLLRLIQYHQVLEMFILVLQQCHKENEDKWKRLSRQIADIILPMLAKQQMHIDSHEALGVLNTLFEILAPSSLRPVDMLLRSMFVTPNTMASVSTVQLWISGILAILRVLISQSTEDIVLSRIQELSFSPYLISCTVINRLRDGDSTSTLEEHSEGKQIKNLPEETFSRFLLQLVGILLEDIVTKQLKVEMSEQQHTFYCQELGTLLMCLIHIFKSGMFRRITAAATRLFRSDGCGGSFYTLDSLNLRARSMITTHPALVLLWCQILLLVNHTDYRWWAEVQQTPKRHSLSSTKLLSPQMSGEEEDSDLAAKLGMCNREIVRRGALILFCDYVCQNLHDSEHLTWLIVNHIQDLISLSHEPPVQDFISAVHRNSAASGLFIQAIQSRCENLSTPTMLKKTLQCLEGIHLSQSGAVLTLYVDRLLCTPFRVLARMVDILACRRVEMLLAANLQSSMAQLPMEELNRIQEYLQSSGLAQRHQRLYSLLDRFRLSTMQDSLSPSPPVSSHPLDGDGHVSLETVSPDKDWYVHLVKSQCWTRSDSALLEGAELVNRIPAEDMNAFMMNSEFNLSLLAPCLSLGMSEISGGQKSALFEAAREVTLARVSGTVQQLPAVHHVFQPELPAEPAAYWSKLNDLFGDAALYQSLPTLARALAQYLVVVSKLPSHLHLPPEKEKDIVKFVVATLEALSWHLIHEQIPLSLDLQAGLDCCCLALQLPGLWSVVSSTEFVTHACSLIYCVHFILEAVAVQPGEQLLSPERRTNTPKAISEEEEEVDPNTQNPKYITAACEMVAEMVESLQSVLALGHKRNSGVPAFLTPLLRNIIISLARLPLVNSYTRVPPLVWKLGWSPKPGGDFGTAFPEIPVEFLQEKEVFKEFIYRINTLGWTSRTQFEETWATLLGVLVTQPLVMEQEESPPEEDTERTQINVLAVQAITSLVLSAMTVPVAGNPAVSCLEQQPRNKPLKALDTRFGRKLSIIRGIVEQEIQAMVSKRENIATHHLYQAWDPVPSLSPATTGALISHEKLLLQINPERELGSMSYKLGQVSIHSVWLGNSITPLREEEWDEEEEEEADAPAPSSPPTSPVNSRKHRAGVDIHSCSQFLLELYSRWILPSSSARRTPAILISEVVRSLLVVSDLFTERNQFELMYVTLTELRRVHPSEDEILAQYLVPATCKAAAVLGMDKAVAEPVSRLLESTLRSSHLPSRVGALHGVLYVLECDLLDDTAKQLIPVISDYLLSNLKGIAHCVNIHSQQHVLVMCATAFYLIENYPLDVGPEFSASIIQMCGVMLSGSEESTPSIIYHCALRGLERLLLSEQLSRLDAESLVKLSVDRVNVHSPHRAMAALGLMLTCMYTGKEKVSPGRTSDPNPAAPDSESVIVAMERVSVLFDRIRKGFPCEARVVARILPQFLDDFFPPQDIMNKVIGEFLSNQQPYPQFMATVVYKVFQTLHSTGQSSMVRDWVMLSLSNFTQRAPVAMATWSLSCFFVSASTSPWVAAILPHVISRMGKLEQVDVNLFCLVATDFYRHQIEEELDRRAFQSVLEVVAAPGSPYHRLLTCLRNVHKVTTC
An asterisk follows results filed as active; · = no result given. An excerpt weighted towards active compounds, which were near 3.6% of everything screened. Rule as the data show it: active = inhibition above about 50%; inactive = the rest.

SMILES | Pf apPOL inh | mHTT CaM bind
CN1CCc2c(sc(NC(=O)CCS(=O)(=O)c3ccc(Cl)cc3)c2C(N)=O)C1 | 0.1 | -1.1
COc1ccccc1CCC(=O)N1CCc2c(nc3cc(-c4ccccc4)[nH]n3c2=O)C1 | 3.1 | 59.4*
O=[N+]([O-])c1ccc(-c2ccc(N=Cc3ccccc3)cc2)cc1 | 18.6 | -4.0
COc1ccc(C(Nc2ccccn2)c2ccc3ccc(C)nc3c2O)cc1 (stereo not drawn) | -0.6 | 72.0*
Cc1ccc(Nc2nc(-c3ccccn3)cs2)cc1 | -3.7 | 93.0*
COc1ccccc1CNc1ccc2c(c1)ncn2C1CCCCC1 | -4.0 | 55.0*
COc1cccc(C=Nc2cccc(Cl)c2Cl)c1O | -8.3 | 0.0
Cc1ccccc1C(=O)N1CCCN(C2CCN(Cc3ccc(F)cc3)C2=O)CC1 (stereo not drawn) | 0.2 | 56.7*
O=C(CCC(=O)N1CC2CCCN2c2ccccc21)NCCN1CCCCCC1 (stereo not drawn) | -5.4 | 40.6
O=C(NCc1ccc(F)cc1Cl)C1CCCN(c2nnc3ccccn23)C1 (stereo not drawn) | -4.7 | 3.6
COc1cccc(-c2nn(CC(=O)N3CCc4ccccc43)c(=O)c3nc(C)sc23)c1 | -5.2 | -2.0
O=[N+]([O-])c1cc2c(cc1CN1CCN(c3ccccc3)CC1)OCO2 | -1.0 | 15.3
CCC[C@H]1[C@@H](OC(=O)NCc2cccc(C(F)(F)F)c2)CC[C@@]23CCCN2C(=O)CCC[C@@H]13 | -2.3 | 2.3
CC1(C)CC(=O)C2=C(C1)N=C1c3ccccc3C(=O)C1C2c1cccc(Br)c1 (stereo not drawn) | -2.7 | 61.0*
Cc1ccc(S(=O)(=O)NC2CCCCC2)cc1[N+](=O)[O-] | -1.5 | -0.3
COc1cc(C)ccc1OCCOc1ccc([N+](=O)[O-])cc1Cl | -15.1 | -1.1
O=C(Nc1cccc(O)c1)c1nn2c(C(F)(F)F)cc(-c3ccco3)nc2c1Br | 6.7 | 61.0*
CCCSc1nnc2c(n1)OC(c1cc(OC)c(O)c(OC)c1)Nc1ccccc1-2 (stereo not drawn) | -0.2 | -7.0
CCc1nc(-c2ccc(C(=O)N3CCc4ccccc4C3)cc2)cs1 | -1.3 | 59.9*
COc1ccc(-n2nc(C(=O)N(C)Cc3ccccc3)c3ccccc3c2=O)cc1 | -5.9 | 7.0
COc1ccc(-n2nc(C(=O)Nc3cccc(Cl)c3)c3ccccc3c2=O)c(OC)c1 | 13.0 | -4.0
Cn1cc(C(=O)NCCc2c[nH]c3ccccc23)c2[nH]c(=O)n(Cc3ccccc3)c(=O)c21 | 4.8 | 56.4*
Cc1ccc(-c2cc(C(=O)Nc3ccncc3)c3ccccc3n2)o1 | -2.9 | 74.0*
Nc1ccc2c(c1)C1C=CCC1C(c1ccc([N+](=O)[O-])cc1)N2 (stereo not drawn) | -3.3 | 97.7*
CCN1CCN(CCNC(=O)c2nc(C)n(C3CCN(C)CC3)c2C)CC1 | -3.9 | 1.3
SMILES | Pf apPOL inh | mHTT CaM bind
Cc1ccc2c(c1)N(c1ccc(C)c(Cl)c1)C=C(C#N)S2(=O)=O | 1.6 | -6.5
Nc1cccc(C(=O)Nc2ccc(C(=O)O)cc2)c1 | -3.0 | -5.9
Cc1c(Cl)cccc1-c1ccc(C(=O)Nc2ccccn2)o1 | -16.5 | -4.0
CN(C)CCNC(=O)c1cc2c(n1C)CCN(Cc1ccccc1)C2 | -3.1 | 4.6
Cc1cccc(C2=N/C(=C/c3cccc([N+](=O)[O-])c3)C(=O)O2)c1 | -3.4 | -4.0
O=C(CNC1=NCCC1)c1ccc(-c2ccccc2)cc1 | -0.8 | 100.0*
Cc1cc(NN=Cc2ccccc2Cl)nc2c1c(C)nn2C | -10.6 | ·
c1ccc(CN2CCN(Cc3ccccn3)CC2)nc1 | 10.8 | 3.0
CN(C)c1ccc(C=Nc2ccccc2C(=O)O)cc1[N+](=O)[O-] | -0.3 | 1.0
COc1cccc(CNC(=O)c2cn3cc(C)ccc3n2)c1 | -2.9 | -2.9
Cc1cc[n+](C2C(c3ccc(Br)cc3)C(C#N)=C(S)NC2(O)C2CC2)cc1 (stereo not drawn) | -7.1 | 89.0*
COc1ccc(-c2coc3c4c(ccc3c2=O)OCN(C2CC(C)(C)NC(C)(C)C2)C4)cc1OC | -4.9 | 1.9
Cc1ccc(CSc2n[nH]c(N)n2)c(C)c1 | -3.2 | -4.7
COc1cc(NC(=O)N2CCCC2c2cc(C(C)C)on2)cc(OC)c1 (stereo not drawn) | 0.9 | 3.8
CC1(O)CCN(CC2CCCCC2)CC1N1CCCC1 (stereo not drawn) | -6.1 | 2.2
COc1ccc(-n2nc(C(=O)N3CCCC3)c3ccccc3c2=O)c(OC)c1 | 3.3 | -12.0
COC1CCCCC1Nc1ccc2c(c1)CCC2 (stereo not drawn) | · | 52.2*
COc1ccc(/C=C2/SC(c3ccccc3)=NC2=O)cc1 | -4.5 | 44.0
COc1ccc(-c2ccc(CN3C(C(C)C)C(=O)N(Cc4cn(CCC5OCCO5)nn4)CCS3(=O)=O)cc2)cn1 (stereo not drawn) | 4.1 | 45.0
Cn1nc(C(=O)NCc2ccccc2)c2c1CCN(C(=O)c1ccc(Cl)cc1)C2 | -3.3 | -0.2
CC(C)(C)C1CC=C2C(C#N)=C(N)C(C#N)(C#N)C(CCc3ccccc3)C2C1 (stereo not drawn) | -11.9 | 65.0*
Cc1ccc(Cl)cc1N(C)C(=O)C1CCN(c2cc(=O)n(C)c(=O)n2C)CC1 | -2.6 | 50.3*
Cc1ccc(N2C(=O)N(Cc3ccccc3)S(=O)(=O)c3cccnc32)cc1F | -4.4 | -11.7
Cc1ccc(CN2CCN(C3CCN(C(=O)Nc4ccc(C)cc4C)CC3)C2=O)cc1 | -1.8 | 12.2
COc1ccc(OC)c(N2CCN(C(=O)c3cccc(C)c3)C(C)C2=O)c1 (stereo not drawn) | -1.1 | 12.4
SMILES | Pf apPOL inh | mHTT CaM bind
N#CSC(C#N)Cc1ccccc1 (stereo not drawn) | -7.4 | 42.5
COC(=O)c1cnc2nc(C)ccc2c1Nc1ccc(C)cc1Cl | 8.5 | 46.7
CCN(CC)c1ccc(C(Nc2ccccn2)c2ccc3cccnc3c2O)cc1 (stereo not drawn) | -1.0 | 100.0*
C[C@@]12CCC=C[C@H]1[C@H](c1ccc(Br)cc1F)N(Cc1ccccc1)C2=O | -4.3 | 89.7*
CC(=O)Nc1ccc2c(c1)ncn2-c1ccccc1 | 0.4 | 2.7
COc1cc(Cl)cc(/C=C2\C(=O)Nc3ccc(Br)cc32)c1OC | -3.3 | 57.0*
CCOCCCNC(=O)c1ccnc(N2CCNC(c3ccccc3)C2)c1 (stereo not drawn) | 0.8 | 14.1
COc1cc(C2CC(=O)Oc3ccc(C(C)(C)C)cc32)cc(OC)c1OC (stereo not drawn) | -1.0 | 29.8
COc1cc(NC(=O)Cc2ccc(OC)c(OC)c2)c2ncccc2c1 | -4.5 | 15.0
CCN(CC)c1ccc(/C=C2/C(=O)N(c3ccc(C)c(C)c3)N=C2C)cc1 | -1.1 | 86.0*
Oc1cccc(Nc2nc(-c3ccccn3)cs2)c1 | -4.1 | 99.0*
O=C(Cn1cnc2c(-c3ccccc3)csc2c1=O)N1CCCCC1 | -4.9 | -7.9

Screens: PubChem, University of Kansas High Throughput Screening Laboratory
